# Bioassay records (PubChem BioAssay)
# Pf growth 48h: Primary qHTS for delayed death inhibitors of the malarial parasite plastid, 48 hour incubation. P. falciparum luciferase growth in erythrocytes, 48 h. Potency, µM (top dose mostly 28.7 µM), usual class: inhibitors. 310,000 tested, 5.9% active
#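 A one-generation exposure of luciferase-tagged malaria parasites in RPMI 1640/Albumax erythrocyte culture, 37 C and 5% CO2. Inhibition is inferred from decreased luminescence after adding detection reagent.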
# HCMV inh: qHTS Assay for inhibitors of the human cytomegalovirus (HCMV); activity change, negative = inhibition, % at 57.5 µM; 410,000 tested, 4.5% active; HFF cells, HCMV-luciferase reporter, 72 h; stronger effect = lower value; in the data active = activity change below about -60%; inconclusive = no clear call, values can overlap the other calls; inactive = above about -39%
#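 Steps: HFFs plated, 16 h 37C; compounds added; HCMV-luciferase added to MOI 1 PFU/cell; 72 h 37C; OneGlo reagent, 5 min room temperature; luminescence read, normalized to controls.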
# HCV inh: qHTS Assay for Inhibitors of Hepatitis C Virus (HCV); 340,000 tested, 3.4% active; AID 651820, 2012; Huh7.5.1 HCVcc-Cre infection, luciferase reporter, 44 h; Potency, µM (highest dose often 41.8 µM), hits mostly inhibitors
#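 After 44 h co-culture of compound, cells and HCVcc-Cre (~0.5 moi), substrate is added for 15 min at room temperature and luciferase measured over 15 sec. Cells were seeded at 1,000/well and pre-cultured 4 h.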
# Pf growth 96h: Primary qHTS for delayed death inhibitors of the malarial parasite plastid, 96 hour incubation | P. falciparum luciferase reporter growth, 96 h | Potency, µM (doses to about 28.7 µM), hits mostly inhibitors | 320,000 tested, 6.9% active | AID 504834, 2011
#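 Two-generation exposure (96 h) targets delayed-death phenotype. Reporter parasites carrying integrated firefly luciferase, in red cells at 2% hematocrit and 0.05% parasitemia final, kept at 37 C, 5% CO2; luminescence loss indicates inhibition.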
# Numbers stand for hits; 0 = inactive; ? = inconclusive; - = not tested or not shown; [ ] = remark or other dose. Only some compounds are listed: those with a hit (about 13% of all), similar ones and a draw of the others. Unless noted, calls follow the shape of the dose curve; as a rule, active = well fitted inhibition curve with a large enough effect; inconclusive = small, poorly fitted or top-dose-only effect, or another doubt; inactive = no such curve, though single readings can be large or run the other way.
SMILES,Pf growth 48h,HCMV inh,HCV inh,Pf growth 96h
COc1ccc(C(=O)NCCc2sc(-c3cccc(F)c3)nc2C)cc1,-,0,-,-
COc1ccc2c(OC)cc(-c3ccccc3)nc2c1,0,0,10µM,?
COc1ccccc1NC(=O)c1sc2nc(-c3cc4cc(Cl)ccc4oc3=O)[nH]c(=O)c2c1C,-,0,-,-
COc1ccc2cc(CN(CC3CCCO3)C(=S)Nc3ccccc3)c(=O)[nH]c2c1 (configuration not stated),9.3µM,-73,?,?
C[C@@H]1CN([C@@H](C)CO)C(=O)CCCn2cc(nn2)CO[C@H]1CN(C)C(=O)Nc1ccc(C(C)(C)C)cc1,-,0,-,-
CCC1=Nc2cc(C(=O)NCc3ccco3)ccc2Sc2ccc(Cl)cc21,1.5µM,-67,?,0
CCC(=O)Nc1cccc(-c2nnc(-c3cccc(NC(=O)CC)c3)o2)c1,5.2µM,0,?,1.2µM
CCn1cc(C2CC(=O)NC2=O)c2ccccc21 (configuration not stated),0,0,0,0
O=C(Nc1ccccc1OCc1ccccc1)c1ccccc1Br,?,0,11µM,?
Cc1ccc(CNC(=O)CCc2c(C)nc3c(-c4ccc(F)cc4)c(C)nn3c2C)cc1,-,0,-,-
CCOC(=O)c1c(C)c(-c2ccccc2)n(CC(=O)NC(CC)Cc2ccccc2)c1C (configuration not stated),-,0,-,-
O=C(CSc1nccc(=O)[nH]1)N1N=C2/C(=C/c3ccco3)CCCC2C1c1ccco1 (configuration not stated),0,0,0,0
COc1ccc(S(=O)(=O)NCc2cccs2)cc1,-,0,0,0
CC(C)(C)NC(=O)C(c1ccc(C(F)(F)F)cc1)n1c(=O)c(-c2ccco2)nc2ccccc21 (configuration not stated),-,0,-,-
COc1ccccc1NC(=O)N1CC=C(c2c[nH]c3ccccc23)CC1,-,0,-,-
O=C(Nc1ccc(S(=O)(=O)N2CCOCC2)cc1)C1CC(=O)N(c2ccc(F)cc2)C1 (configuration not stated),0,0,0,?
COc1ccccc1C(=O)N/C(=C\c1cn(S(=O)(=O)N(C)C)c2ccccc12)C(=O)NCCCN1CCOCC1,?,?,0,?
Oc1ccc(/C=N/n2c3ccccc3c3ccccc32)cc1,-,0,10µM,0
COc1ccccc1NC(=O)Cc1c(C(=O)O)[nH]c2ccc(Cl)cc12,-,0,-,-
Cn1c(=O)c2c(nc(SCC(=O)Nc3ccc(F)cc3)n2Cc2ccccc2F)n(C)c1=O,-,0,-,-
CC(C)C(=O)Nc1nnc(SCC(=O)NC2CC2)s1,0,0,0,5.2µM
COc1cc(CNC(C)c2ccccc2)cc(Br)c1OCc1ccc(F)cc1 (configuration not stated),?,?,22µM,?
Cc1ccc(-c2nnc(Nc3ccc(OC(F)(F)Cl)cc3)c3ccccc23)cc1S(=O)(=O)NC(C)(C)CO,-,-95,-,-
COc1ccc(N(C)S(=O)(=O)c2cccc(C(=O)Nc3cc(OC)ccc3OC)c2)cc1,?,0,10µM,?
CCOC(=O)c1ccc(N2C(=O)c3n[nH]c(-c4ccco4)c3C2c2ccc(F)cc2)cc1 (configuration not stated),-,-89,-,-
SMILES,Pf growth 48h,HCMV inh,HCV inh,Pf growth 96h
COC(=O)c1ccc(NC(=S)N2CCN(Cc3ccccc3OC)CC2)cc1,0,-80,0,0
Cc1cc(NC(=O)CSc2nnc(-c3ccccc3C)n2C)no1,?,0,0,0
CCn1c(CNc2ccc(Cl)cc2)nnc1SCc1ccc(Cl)cc1,?,0,?,0
Cc1ccc(-c2csc3nc(CN(C)Cc4ccccc4)[nH]c(=O)c23)cc1,12µM,?,0,4.1µM
Cc1ccc(NC(=O)CSc2nc(-c3ccccc3Cl)nc3cc(=O)[nH]n23)c(C)c1,-,0,-,-
COc1ccccc1CNC(=O)Cn1c(=O)nc(-c2ccccc2)c2ccccc21,-,0,-,-
CCc1sc(NC(=O)C(C)C)nc1-c1ccccc1,0,-78,0,0
O=C(NCC1CCCO1)c1cc2c([nH]c3ccccc32)c(-c2cccc(Cl)c2)n1 (configuration not stated),?,-,1.26µM,5.86µM
CCCCC(c1nnnn1CC1CCCO1)N1CCN(c2nc3ccccc3s2)CC1 (configuration not stated),13µM,0,?,0
CCn1c(=O)c([N+](=O)[O-])c(NCCCn2ccnc2)c2ccccc21,0,-65,0,0
CCCCCCN(CCCCCC)C(=O)Cc1c(-c2ccc(F)cc2)[nH]c2ccccc12,5.9µM,0,?,?
CC(C)c1ccc2c(c1)C(c1cccs1)=NNC(c1ccncc1)=N2,?,0,0,0
Cc1ccc(N2CC(NC(=O)C(=O)c3c[nH]c4ccccc34)CC2=O)cc1 (configuration not stated),-,0,-,-
COc1cccc(NS(=O)(=O)c2ccc3c(c2)n(C)c(=O)n3C)c1,-,0,-,-
c1coc(CNc2ncnc3[nH]ncc23)c1,?,0,0,0
Cc1nc2ccccc2c(=O)n1/N=C/c1ccc2ccccc2c1O,?,-82.4,0,?
COc1cc2c3c(c1)c(N=NC(N)=S)c(O)n3C(C)(C)C=C2C,10µM,0,?,6.6µM
COC(=O)c1cc(NS(=O)(=O)c2ccc(N3CCOCC3)c(N)c2)cc(C(=O)OC)c1,?,0,0,4.1µM
CCCCCCCCCCCCCCCC[n+]1ccc(C(N)=O)cc1,?,-86,0,0
CCOC(=O)CS(=O)(=O)c1nc(-c2ccccc2)cc(C(F)(F)F)n1,0,-103,?,0
CCc1ccc(CN2CCC(n3nccc3NC(=O)c3ccccc3C)CC2)cc1,?,0,14µM,?
Cc1ccc(C)c(Cn2c(=O)c3c(nc4n3CCN4c3ccccc3)n(C)c2=O)c1,-,0,-,-
